In PubChem BioAssay AID743279 (National Center for Advancing Translational Sciences (NCATS), 2014):
In all, about 360,000 compounds went through this assay and about 17,000 (4.7%) were called active. Roughly 5% stayed inconclusive and do not appear here. The sample as a whole holds a higher share of actives than the screen did. A number with no mark means an inactive call. Rule as the data show it: active = activity change below about -50%; inconclusive = mostly about -30% to -49%; inactive = weaker than that.

test: qHTS for Inhibitors of Inflammasome Signaling: IL-1-beta AlphaLISA Primary Screen; conditions: THP-1 LPS/ATP IL-1B secretion, 16 h; at 57.5 µM, stronger effect = lower value
How it was run: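 Secreted IL-1B measured by AlphaLISA bead assay after 16 h compound exposure of THP-1 cells; compounds (final up to 57.5 uM) added 1 h before LPS (250 ng/mL) and ATP (1.25 mM) stimulation; lower signal means less secretion.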
% is scaled to controls: 0 for no effect and ±100 for the full control effect.

Compound | activity change
CC[C@H]1CN2CCc3cc(OC)c(OC)cc3[C@@H]2C[C@@H]1C[C@H]1NCCc2cc(OC)c(OC)cc21 | -106% (active)
CC(C)CCNC(=O)c1[nH]c(C(F)(F)F)nc1-c1ccccc1 | 28.5%
Cc1cc(Br)ccc1NC(=O)c1sc2ncn(CC(=O)N3CCN(c4ccccn4)CC3)c(=O)c2c1C | 28.3%
Nc1nc(NCc2ccccc2)n(-c2ccccc2)n1 | 4.19%
Cc1csc(=O)n1CCC(=O)OCC(=O)Nc1ccc(N2CCOCC2)cc1 | 0%
CCN(CC)CCN(C(=O)c1cccc([N+](=O)[O-])c1)c1nc2ccc(OC)cc2s1 | -20.4%
COc1ccc(C(=O)CC(=O)c2ccc(C)cc2)c(O)c1 | -20.9%
O=C(Nc1ccc(Cl)cc1)c1csc([C@@H]2O[C@H](CO)[C@H](O)[C@H](O)[C@H]2O)n1 | 17.3%
COc1ccc(-n2cnnc2SCC(=O)Nc2cccc(S(N)(=O)=O)c2)cc1 | 23.2%
CC(=O)N1CC(C)c2scc(C)[n+]2-c2ccccc21 (configuration not stated) | -71.4% (active)
Fc1ccc(-c2ccc(-c3nn4c(-c5ccco5)nnc4s3)o2)cc1 | -8.52%
Cc1cc(NCc2cccnc2)no1 | 3.61%
O=S1(=O)CC(N2CCN(c3ccccn3)CC2)CN1Cc1ccc(F)cc1 (configuration not stated) | -7.1%
CC(=O)Nc1cccc(NC(=O)c2ccc3c(c2)CCN3S(C)(=O)=O)c1 | -15.8%
CC(Nc1nc(C(F)(F)F)nc2ccccc12)c1cccs1 (configuration not stated) | -63.4% (active)
O=C(/C=C/c1ccc([N+](=O)[O-])o1)NNC(=O)c1ccc(F)cc1 | -102% (active)
CN(C)CCCN(C(=O)c1ccc(S(=O)(=O)N2CCCCCC2)cc1)c1nc2cc3c(cc2s1)OCCO3 | -66.5% (active)
O=C(CSc1ncn[nH]1)Nc1nsc(-c2ccccc2)n1 | 10.9%
O=C(Nc1cccc(Br)c1)C1CC(=O)N(C2CCCC2)C1 (configuration not stated) | 15.6%
O=C(NCc1cccnc1)c1ccc2nc([C@@H]3O[C@H](CO)[C@H](O)[C@H](O)[C@H]3O)[nH]c2c1 | 2.47%
CCN(CC)c1ccc(C(=O)N/N=C(\C)c2cccc(OC)c2)cc1 | 96.6%
CCN(CC)S(=O)(=O)c1ccc(N2CCOCC2)c(NC(=O)C(C)Oc2ccc(F)cc2)c1 (configuration not stated) | -2.11%
O=C(Cc1ccc([N+](=O)[O-])cc1)NCCc1ccc2c(c1)OCO2 | 0%

Compound | activity change
Cc1ccc(-c2ccc(CN3C(C)C(=O)N(Cc4cn(CCC5OCCCO5)nn4)CCS3(=O)=O)cc2)cc1 (configuration not stated) | -2.45%
c1ccc(CN2CCC(N=C3NN=C(c4ccc5c(c4)OCCO5)CS3)CC2)cc1 | -81.5% (active)
CC(CN1CCC(n2nccc2NC(=O)C2CCCC2)CC1)c1ccccc1 (configuration not stated) | -14%
Cc1cccc(CC(=O)N2CCN=C2SCc2ccc([N+](=O)[O-])cc2)c1 | -73.1% (active)
Cc1ccc(OCC(=O)Nc2ccc(NC(=O)c3cccs3)cc2)c(C)c1 | -1.3%
CCN1CCN(c2sc(S(C)(=O)=O)nc2S(=O)(=O)c2ccc(Cl)cc2)CC1 | -97.8% (active)
COc1ccc(Cc2nnc(NC(=O)c3cc(OC)c(OC)c(OC)c3)s2)cc1OC | 64.7%
Cc1ccc(CN2CCC(n3nccc3NC(=O)CCCc3ccccc3)CC2)o1 | 0%
Cc1nc2nc(C)c(CCC(=O)N3CCN(c4ccccc4)CC3)c(C)n2n1 | -17.6%
CCCc1cc(=O)[nH]c(SCC(=O)N2CCN(S(=O)(=O)c3ccc(C)cc3C)CC2)n1 | 0%
CCOc1cc(/C=N/NC(=O)CN2CCCCC2)ccc1O | 2.69%
CCOC(=O)[C@]12CCC=C1N(Cc1cccc3ccccc13)C(=O)[C@H](CC(=O)NCc1cccc(C(F)(F)F)c1)C2 | -21.1%
NS(=O)(=O)c1ccc2nc(NC(=O)C3=COCCO3)sc2c1 | 4.02%
CC(CCc1ccccc1)NC(=O)c1cnc(Cl)c(Cl)c1 (configuration not stated) | 12.3%
O=[N+]([O-])c1ccc2c(c1)C(N1CCOCC1)/C(=C/C1(O)CCCCC1)O2 (configuration not stated) | 4.33%
CN(Cc1ccccc1)CC(O)COc1ccc(CNCc2cc3ccccc3s2)cc1 (configuration not stated) | -52.3% (active)
CN(Cc1ccccc1)C(=O)c1ccc(COc2ccccc2)cc1 | -71.5% (active)
CCOC(=O)[C@]12CCCC=C1N(Cc1ccc3c(c1)OCO3)C(=O)[C@H](CC(=O)N1CCN(C(=O)c3ccco3)CC1)C2 | -17.6%
Cc1nc2c(OCc3ccc(Cl)cc3)cccn2c1N(C)Cc1cccs1 | -66.3% (active)
CSc1ncnc2c1ncn2CCCNCc1ccco1 | 15.8%
CN(C)C(=S)N=c1ssc(=S)n1Cc1ccco1 | 1.33%
CCc1nc2c(OCc3ccc(F)c(F)c3)cccn2c1N(C)C(=O)c1ccco1 | 10.9%
CCOc1ccc(S(=O)(=O)N2CCN(C(=S)NCC3CCCO3)CC2)cc1 (configuration not stated) | 8.09%

Compound | activity change
N#Cc1ccc(-c2ccc3nccn3c2)cc1 | 13.1%
CCOC(=O)C1(Cc2ccc(Cl)cc2)CCN(C(=O)C2=NNC(=O)CC2)CC1 | 5.99%
COc1cccc(NC(=O)CN(C)C(=O)CSC(=S)N2CCCC2)c1 | 6.49%
CCn1cc(CN2CCC(C(=O)Nc3cccc(-c4cccc(Cl)c4)c3)CC2)cn1 | -79.5% (active)
CCOc1ccccc1/C=N/Nc1nc2ccccc2o1 | 0%
O=C(Cc1ccc(NC(=O)C2CCCN(C(=O)C3CCCCC3)C2)cc1)Nc1cccc(C(=O)N2CCCCC2)c1 (configuration not stated) | -3.57%
Cc1cc(C)c2nc(-c3cccnc3)cc(C(=O)Nc3ccc(S(=O)(=O)Nc4onc(C)c4C)cc3)c2c1 | 16.5%
COc1ccc(NC(=O)c2sc(=O)n(Cc3ccc(S(=O)(=O)N(C)C)cc3)c2C)cc1 | 6.5%
CC(C)C[C@H](NC(=O)Nc1cccc(C(F)(F)F)c1)C(=O)O | 34.5%
Cn1c(=O)[nH]c(=O)c2c1nc(N1CCN(CCO)CC1)n2CCSc1nc2ccccc2s1 | 10.2%
CC1(C)CC(=O)C=C(Nc2ccccc2)C1 | -3.98%
O=C(CSc1nc(C2CC2)nc2ccccc12)Nc1ccc2c(c1)OCCO2 | -71.5% (active)
Cc1ccc(Cn2cc(CN3CC(N4CCN(C)CC4)CS3(=O)=O)nn2)cc1 (configuration not stated) | 1.38%
CC(C)(C)OC(=O)N1CCN(C(=O)c2[nH]c(C(F)(F)F)nc2-c2ccccc2)CC1 | 13.4%
COC(=O)CNS(=O)(=O)c1ccc(OC)cc1 | -22.2%
CC(=O)Oc1ccc(-c2nc3c(C)cccc3c(=O)o2)cc1 | 24.4%
CC1(Oc2cccc(F)c2)CCN(Cc2ccccc2OC(F)F)C1 (configuration not stated) | 29.5%
O=C(COC(=O)Cn1cnc2ccccc2c1=O)NCC12CC3CC(CC(C3)C1)C2 | -52.9% (active)
CCc1nc2ccc(C(=O)N(C)CCN(C)C)cn2c1N(CC)CCOC | -19.3%
COc1ccc(N2c3ccccc3CN(Cc3ccccc3)[C@@H](C)[C@H]2Cc2ccc(-c3ccccc3)cc2)cc1 | 43%
COc1cc(NC(=O)CSc2ccc(-c3cccnc3)nn2)cc(OC)c1 | -13.8%
O=C(Nc1nccs1)c1cc(S(=O)(=O)N2CCOCC2)c(Cl)cc1Cl | -105% (active)
CC(C)N1C(=O)c2ccccc2NC(=O)C1C(=O)NCc1cccs1 (configuration not stated) | 0%

Compound | activity change
Cc1cccc(C)c1NC(=O)CN(C)C(=O)CCC(=O)c1ccccc1 | -6.47%
COc1ccc(S(=O)(=O)N2CCCCC2)cc1C(=O)NC1CCS(=O)(=O)C1 (configuration not stated) | -14.7%
CCc1ccccc1NC(=O)CSc1nnc([C@@H](NC(=O)OC(C)(C)C)C(C)C)o1 | 11.8%
CNC(=S)N1CCN(c2ccccn2)CC1 | -3.93%
CCN(CC)S(=O)(=O)c1ccc(NC(=O)c2cnc(C)cn2)cc1 | 57%
COc1ccccc1C(=O)Nc1ccccc1C(=O)Nc1ccccc1 | -4.71%
CN1OC[C@@H]2CN(C(=O)c3ccc(-c4ccccc4)cc3)[C@H](c3ccc(-c4cccc(F)c4)cc3)C[C@@H]21 | 56.8%
COc1ccc(S(=O)(=O)N[C@@H]2C=C[C@@H](CC(=O)N3CCc4ccccc4C3)O[C@@H]2CO)cc1 | 12.3%
Cc1ccc(Nc2ccccc2N)cc1 | -70% (active)
COc1ccc(C(C(=O)NCc2ccccc2)N(Cc2cccs2)C(=O)c2cnccn2)cc1 (configuration not stated) | 3.36%
COc1cc(OC)cc(-c2nnc(N(C)C(=O)c3ccncc3)s2)c1 | -18.8%
COc1ccc(NC(=O)c2cccc(Cl)c2)c[n+]1[O-] | -0.66%
NC(=O)C1(N2CCCCC2)CCN(C2CC(=O)N(Cc3ccc(N4CCCC4=O)cc3)C2=O)CC1 (configuration not stated) | -8.36%
CCN(CC)S(=O)(=O)c1cc(C(=O)Nc2cc(S(=O)(=O)N3CCOCC3)ccc2N2CCCC2)ccc1F | -10.4%
O=S1(=O)C=C(SCCN2CCCC2)c2ccccc21 | -84.4% (active)
NC(c1csc(NC(=O)Nc2cccc(C(F)(F)F)c2)n1)C1CCCCC1 (configuration not stated) | -111% (active)
COc1ccc(C(=O)N2CCCCC2c2cc(C(=O)Nc3ccccc3)no2)cc1 (configuration not stated) | -3.11%
O=C(NCCCn1ccnc1)c1ccccc1F | 8.56%
CC1=C/C(=N\OS(=O)(=O)c2ccccc2)C=CC1=O | -100% (active)
C/C(=N\OCC(=O)O)c1ccc(Cl)cc1 | 0%
NC(=O)C1CCN(C(=O)COc2cccc3cccnc23)CC1 | 0.882%
Cc1noc(C)c1S(=O)(=O)N(C)C[C@H]1Oc2c(NC(=O)Nc3ccc4c(c3)OCO4)cccc2C(=O)N([C@H](C)CO)C[C@@H]1C | 5.23%
COC(=O)CSc1nnc(NC(=O)CCc2ccccc2)s1 | 12.3%
